According to the supplement of paper PMC10011410:
± gives the standard deviation of the averaged measurements.

Tested on: AmpC beta-lactamase (E. coli)
Test: AmpC inhibition relative to DMSO; higher = more inhibition
Protocol: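 Aggregation counter-screen: inhibition of E. coli AmpC beta-lactamase (5 nM, nitrocefin substrate, 50 mM sodium phosphate pH 7.0, RT, 5 min) by KAT inhibitors at 4, 11, 33 and 100 uM, with or without 0.01% Triton X-100. Percent inhibition is relative to DMSO controls. Four technical replicates.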

[1] = 4 µM, detergent: 0.01% Triton X-100
[2] = 11 µM, detergent: 0.01% Triton X-100
[3] = 33 µM, detergent: 0.01% Triton X-100
[4] = 100 µM, detergent: 0.01% Triton X-100
[5] = 100 µM, detergent: no detergent

SMILES	AmpC inhibition [1] [%]	AmpC inhibition (4 µM, detergent: no detergent) [%]	AmpC inhibition [2] [%]	AmpC inhibition (11 µM, detergent: no detergent) [%]	AmpC inhibition [3] [%]	AmpC inhibition (33 µM, detergent: no detergent) [%]	AmpC inhibition [4] [%]	AmpC inhibition [5] [%]
Cc1cc2c(C(C)C)c(O)c(O)c(C=O)c2c(O)c1-c1c(C)cc2c(C(C)C)c(O)c(O)c(C=O)c2c1O	-0.343 ± 1.1	0.793 ± 12	4.76 ± 2.2	-3.81 ± 3.7	-3 ± 5.7	-7.04 ± 18	6.4 ± 5.5	32.1 ± 2.7
O=C(/C(C(N1CC2=CC=CC=C2)=O)=C/C3=C(C)C=C(O)C=C3C)N(CC4=CC=CC=C4)C1=O	4.49 ± 6.9	2.08 ± 1.8	3.45 ± 13	29.6 ± 8.8	10.9 ± 3.2	65.9 ± 6.2	14.8 ± 0.9	84.9 ± 8.3
CC(=O)c1c(O)c(C)c(O)c(Cc2c(O)c3c(c(C(=O)C=Cc4ccccc4)c2O)OC(C)(C)C=C3)c1O	0.746 ± 2.2	3.59 ± 4.4	5.76 ± 7.3	41 ± 3.5	-0.691 ± 4	73.8 ± 1.6	7.83 ± 5.4	82.1 ± 1.2
